Only some compounds are listed: those with a hit (about 5.1% of all), similar ones and a draw of the others.
TMEM16A inh: blocks the mouse calcium-activated chloride channel TMEM16A | Q8BHY3 | HEK293 TMEM16A/YFP iodide influx fluorescence, ionomycin | normalized B-score (activity score, 25-100; higher = stronger inhibition) at 10 µM | 310,000 tested, 1.2% active | AID 588511;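 active = ratio plate-corrected score three or more library SD toward inhibition, starting fluorescence score within five deviations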;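 note: score derived from kinetic fluorescence span divided by baseline fluorescence per well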
MPTP inh: inhibitors of mitochondrial permeability transition pore; isolated mouse mitochondria, Ca2+ swelling absorbance, 30 min; inhibition, % at 10 µM; 360,000 tested, 1.4% active; AID 602449;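 active = inhibition of 50% or more, scaled per plate between neutral and stimulator controls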;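 note: 0% = DMSO wells given calcium and 100% = 1 mM EGTA wells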
CRFBP-R2 block: blocks CRF-induced signaling of the CRF-BP/CRF-R2 complex. HEK293 CRF-R2/CRF-BP, CRF-induced calcium fluorescence. inhibition, % at 11.8 µM. 350,000 tested, 0.59% active. AID 588475;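 active = inhibition of the ligand-induced calcium signal above about 50% at the single tested concentration, limit read from the data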
GRIN3A LBD mod: modulates the human NR3A ligand-binding domain. NR3A LBD differential scanning fluorimetry, Tm shift; 0% = protein alone, 100% = glycine-bound protein. 340,000 tested, 2.5% active. Tm shift relative to glycine control, % at 25 µM;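 active = melting temperature shift of at least 10% of the positive control shift, at one fixed dose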
ANO1 activ: activates or potentiates the mouse TMEM16A chloride channel; 340,000 tested, 0.3% active; B-score at 10 µM; AID 623877; HEK293 TMEM16A/YFP-H148Q/I152L, iodide quench fluorescence; stronger effect = lower value;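 active = fluorescence-ratio B-score plate-corrected deviation score at least 3 library SD below zero, with starting fluorescence score within 5 deviations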;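 note: channel opened by trigger with iodide after compound preincubation; score built on the fluorescence ratio of max minus min over baseline; more negative score means more quench and so TMEM16A activation or potentiation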
CRFR2-BP ag: agonists of human CRF-binding protein/CRF-R2 receptor complex | activation, % at 13.2 µM | 350,000 tested, 0.46% active | AID 588473 | HEK293 CRF-R2/CRF-BP, calcium dye fluorescence (FLIPR); percent of saturating CRF peptide response;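 active = activation of at least 50%, plus an integration ratio under a set limit after plate pattern correction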;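 note: plate controls were neutral control wells without compound for no effect and CRF at EC100 for full effect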
* = called active by the depositor.

CCCC(=O)N1CCCC1(C)C(=O)Nc1cc(C)ccc1C (stereo unspecified) was read as MPTP inh 0.
Screening O=C1c2ccccc2C2(c3cc(C(F)(F)F)cc(C(F)(F)F)c3)NCCN12 (stereo unspecified) returned TMEM16A inh inactive, MPTP inh 1, CRFBP-R2 block -16, GRIN3A LBD mod 0, ANO1 activ inactive and CRFR2-BP ag -1.
Screening COCCNC(=S)N(CCc1c(C)[nH]c2ccc(F)cc12)Cc1cccnc1 returned TMEM16A inh inactive, MPTP inh 1, CRFBP-R2 block -13, GRIN3A LBD mod 13* and CRFR2-BP ag -5.
Screening CC(C)(C)C(=O)CNS(=O)(=O)c1ccc(S(=O)(=O)NC2CC2)cc1 returned TMEM16A inh inactive, MPTP inh 0, CRFBP-R2 block -7, GRIN3A LBD mod 2, ANO1 activ inactive and CRFR2-BP ag 0.
COc1ccc(NC(=O)Cn2nnc(C(=O)NCc3ccccc3)c2N)cc1Cl was read as TMEM16A inh inactive, MPTP inh -1, CRFBP-R2 block 1, GRIN3A LBD mod -4, ANO1 activ inactive and CRFR2-BP ag 0.
For O=C1NCCCCC1NS(=O)(=O)c1cccc2ccccc12 (stereo unspecified) the results were TMEM16A inh inactive, MPTP inh -1, CRFBP-R2 block 69*, GRIN3A LBD mod -1, ANO1 activ inactive and CRFR2-BP ag -2.
Screening COc1cc(CCN(C(C)=O)C2C(=O)Nc3ccccc3N=C2c2ccc3c(c2)OCO3)cc(OC)c1 (stereo unspecified) returned MPTP inh 0.
For CC(C)(C)NC(=O)C1c2ccccc2OCC(=O)N1Cc1ccco1 (stereo unspecified) the results were MPTP inh 0.
O=C(Nn1c(O)c(C=C2N=c3ccccc3=N2)sc1=S)c1ccc(Cl)cc1 was read as TMEM16A inh inactive, MPTP inh 1, CRFBP-R2 block -2, GRIN3A LBD mod 32*, ANO1 activ inactive and CRFR2-BP ag 0.
CC(C)CN(C(=O)COC(=O)CCC(=O)c1ccc(Cl)cc1)c1c(N)n(Cc2ccccc2)c(=O)[nH]c1=O was read as TMEM16A inh inactive, MPTP inh 1, CRFBP-R2 block 7, ANO1 activ inactive and CRFR2-BP ag 4.
O=C(c1cc(COc2cccc3cccnc23)on1)N1CCC[C@H]1CO was read as MPTP inh 0, CRFBP-R2 block 2 and CRFR2-BP ag -1.
Screening O=C(COC(=O)c1cnc(Cl)c(Cl)c1)NCCC1=CCCCC1 returned TMEM16A inh inactive, MPTP inh 1, CRFBP-R2 block 86*, GRIN3A LBD mod 0, ANO1 activ inactive and CRFR2-BP ag 5.
`Cc1ccc(-c2nnc3ccc(SCC(=O)N4CCCc5ccccc54)nn23)cc1` gave TMEM16A inh inactive, MPTP inh 4, CRFBP-R2 block -25, GRIN3A LBD mod 18*, ANO1 activ inactive and CRFR2-BP ag -1.
For O=C(OCc1ccc(COC(=O)c2ccc(O)cc2)cc1)c1ccc(O)cc1 the results were TMEM16A inh inactive, MPTP inh 3, CRFBP-R2 block 13, GRIN3A LBD mod 21*, ANO1 activ inactive and CRFR2-BP ag 5.
CC(C)c1nc(SCC(=O)Nc2ccc([N+](=O)[O-])cc2Br)n[nH]1 was read as TMEM16A inh inactive, MPTP inh 19, CRFBP-R2 block 6, GRIN3A LBD mod 11*, ANO1 activ inactive and CRFR2-BP ag -5.
For C/C(=N\NC(=O)c1cccc(N/N=C(\C)c2ccco2)c1)c1ccco1 the results were MPTP inh 2, CRFBP-R2 block 2, GRIN3A LBD mod 0, ANO1 activ inactive and CRFR2-BP ag -3.
For Cc1cccc(NC(=O)c2cccc(NC3=NC4CS(=O)(=O)CC4S3)c2)c1 (stereo unspecified) the results were TMEM16A inh inactive, MPTP inh -1, CRFBP-R2 block 11, GRIN3A LBD mod -2, ANO1 activ inactive and CRFR2-BP ag -1.
